Assay results reported in PubChem BioAssay (NCATS).
Results filed as inconclusive are left out. Activity calls are given as the source filed them. Calls follow the shape of the dose curve; as a rule, active = well fitted curve in the direction sought with a large enough effect; inconclusive = small, poorly fitted or top-dose-only effect, or another doubt; inactive = no such curve, though single readings can be large; an effect the other way counts as inactive or inconclusive.

Assays:
[1] = Quantitative High-Throughput drug screen in 47 multiple myeloma cell lines against the NCATS MIPE library collection: KMM1_JCRB cell viability assay (AID 1918960); also: nearly all actives have a fitted effect of over 30% in size;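 as to viability (% of DMSO): 100% = DMSO-treated cells and 0% = medium-only wells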
In short: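 Each line was plated at 500 cells/well and treated 48 h with library drugs. Viability came from CellTiter-Glo luminescence relative to DMSO and cell-free medium controls.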

[2] = Quantitative High-Throughput drug screen in 47 multiple myeloma cell lines against the NCATS MIPE library collection: KHM11_PLB cell viability assay (AID 1918962); also: nearly all actives have a fitted effect of over 35% in size
In short: (§1)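 We plated 500 myeloma cells per well, pinned in MIPE 4.0 compounds, and incubated for 48 hours at 37C. ATP was then quantified with CellTiter-Glo, with DMSO and media-only wells defining 100% and 0%.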

[3] = Quantitative High-Throughput drug screen in 47 multiple myeloma cell lines against the NCATS MIPE library collection: JIM3_ECACC cell viability assay (AID 1918963; also: nearly all actives have a fitted effect of over 35% in size)
In short: as §1

[4] = Quantitative High-Throughput drug screen in 47 multiple myeloma cell lines against the NCATS MIPE library collection: INA6_PLB cell viability assay (AID 1918965; also: nearly all actives have a fitted effect of over 55% in size)
In short: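 Viability readout: CellTiter-Glo luminescence following 5 min room-temperature incubation with reagent. Prior exposure: 48 h, 37C, humidified 5% CO2, 500 cells per well.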

[5] = Quantitative High-Throughput drug screen in 47 multiple myeloma cell lines against the NCATS MIPE library collection: JJN3_DSMZ cell viability assay (AID 1918966; also: nearly all actives have a fitted effect of over 50% in size)
In short: (§2)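 Inhibition of cell viability is measured here. Each line was plated at 500 cells per well, treated with MIPE 4.0 drugs, kept 48 hours at 37C, then assayed for ATP content by CellTiter-Glo luminescence.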

[6] = Quantitative High-Throughput drug screen in 47 multiple myeloma cell lines against the NCATS MIPE library collection: H1112_PLB cell viability assay (AID 1918967; also: nearly all actives have a fitted effect of over 30% in size)
In short: as §2

[7] = Quantitative High-Throughput drug screen in 47 multiple myeloma cell lines against the NCATS MIPE library collection: Karpas25_ECACC cell viability assay (AID 1918968; also: nearly all actives have a fitted effect of over 35% in size)
In short: as §2

[8] = Quantitative High-Throughput drug screen in 47 multiple myeloma cell lines against the NCATS MIPE library collection: KMS27_JCRB cell viability assay (AID 1918970); settings: KMS27 myeloma cells, CellTiter-Glo ATP viability, 48 h; viability (% of DMSO): at 45.8 µM (top of the series); also: nearly all actives have a fitted effect of over 30% in size
In short: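 Myeloma cells (500 per well) were exposed to MIPE 4.0 compounds for 48 h at 37 °C, 5% CO2; viability was read as ATP luminescence with CellTiter-Glo, normalized to DMSO-only (100%) and media-only (0%) wells.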

[9] = Quantitative High-Throughput drug screen in 47 multiple myeloma cell lines against the NCATS MIPE library collection: JIM1_ECACC cell viability assay (AID 1918964)
In short: as §2
Potency is read from the fitted curve at half-maximal effect.

COc1cc([C@@H]2c3cc4c(cc3[C@H](O)[C@H]3COC(=O)[C@@H]23)OCO4)cc(OC)c1OC
active: Potency [1] 0.0833 µM | Potency [2] 0.105 µM | Potency [3] 0.118 µM | Potency [4] 0.148 µM | Potency [5] 0.526 µM | Potency [6] 0.526 µM | Potency [7] 0.187 µM | Potency [8] 0.0526 µM

C[C@H](NC(=O)Cc1cc(F)cc(F)c1)C(=O)N[C@H](C(=O)OC(C)(C)C)c1ccccc1
inactive: Potency [1] | Potency [2] | Potency [6] | Potency [7] | Potency [8]

NC1=N[C@H]2[C@H](CS[C@H]2CCCCC(=O)O)N1
inactive: Potency [1] | Potency [2] | Potency [3] | Potency [4] | Potency [6] | Potency [7] | Potency [8]

CC(C(C)N1CC(=O)NC(=O)C1)N1CC(=O)NC(=O)C1 (stereo not given)
inactive: Potency [1] | Potency [2] | Potency [6] | Potency [7]

CCCc1nc(C(C)(C)O)c(C(=O)O)n1Cc1ccc(-c2ccccc2-c2nn[nH]n2)cc1
inactive: Potency [1] | Potency [2] | Potency [3] | Potency [5] | Potency [7] | Potency [8]

O=C(O)CCCCC(CCSCc1ccccc1)SCc1ccccc1 (stereo not given)
inactive: Potency [2] | Potency [3]
active: Potency [1] 13.2 µM | Potency [8] 13.2 µM

Cc1ccc([N+](=O)[O-])cc1S(=O)(=O)N(C)N=Cc1cnc2ccc(Br)cn12
active: Potency [1] 0.0118 µM | Potency [3] 0.0105 µM | Potency [9] 0.001 µM

C[C@H](CCC(=O)O)[C@H]1CCC2C3C[C@H](O)[C@@H]4C[C@H](O)CC[C@]4(C)C3CC[C@@]21C (stereo not given in full)
inactive: Potency [1] | Potency [2] | Potency [9] | Potency [4] | Potency [6]

COc1ccnc2[nH]cc(C(=O)C(=O)N3CCN(C(=O)c4ccccc4)C[C@@H]3C)c12
inactive: Potency [1] | Potency [2] | Potency [4] | Potency [6] | Potency [7] | Potency [8]
active: Potency [5] 13.2 µM

Oc1cc(-c2nc(-c3ccccc3)[nH]c2-c2ccncc2)ccc1Cl
active: Potency [1] 1.87 µM | Potency [2] 1.18 µM | Potency [3] 20.9 µM | Potency [5] 18.7 µM | Potency [7] 2.96 µM | Potency [8] 2.64 µM

O=C(NNC(=O)c1ccc(CNS(=O)(=O)c2ccc(F)c(Cl)c2)cc1)c1ccccc1
inactive: Potency [1] | Potency [2] | Potency [3] | Potency [5] | Potency [7] | Potency [8]

C[C@@]12C[C@@]3(O)O[C@@H](O1)[C@]1(COC(=O)c4ccccc4)[C@@H]3C[C@@]12O[C@@H]1O[C@H](CO)[C@@H](O)[C@H](O)[C@@H]1O
inactive: Potency [1] | Potency [2] | Potency [9] | Potency [6] | Potency [7] | Potency [8]

O=c1c(O)c(-c2ccc(O)c(O)c2)oc2cc(O)ccc12
active: Potency [1] 5.9 µM | Potency [2] 13.2 µM | Potency [3] 13.2 µM | Potency [4] 7.43 µM | Potency [6] 26.4 µM | Potency [7] 8.33 µM

CCOC(=O)N1CCN([N+]([O-])=NOc2ccc([N+](=O)[O-])cc2[N+](=O)[O-])CC1
active: Potency [1] 10.5 µM | Potency [2] 1.48 µM | Potency [3] 2.64 µM | Potency [4] 2.96 µM | Potency [5] 2.64 µM | Potency [6] 1.18 µM | Potency [7] 0.469 µM | Potency [8] 4.18 µM

CCN1CCN(C(=O)N[C@H](C(=O)N[C@@H]2C(=O)N3C(C(=O)O)=C(CSc4nnnn4C)CS[C@@H]23)c2ccc(O)cc2)C(=O)C1=O
inactive: Potency [1] | Potency [2] | Potency [3] | Potency [6] | Potency [7]

CC(=O)NC(CS)C(=O)O (stereo not given)
active: Potency [4] 2.96 µM
inactive: Potency [1] | Potency [2] | Potency [3] | Potency [6] | Potency [7]

CN1C(C(=O)Nc2ccccn2)=C(O)c2sc(Cl)cc2S1(=O)=O
active: Potency [2] 3.32 µM | Potency [3] 3.72 µM | Potency [4] 2.64 µM | Potency [7] 2.64 µM
inactive: Potency [1] | Potency [8]

N#Cc1ccc(COC[C@H]2O[C@@H](n3c(NCc4ccc(Cl)c(Cl)c4)nc4c(N)ncnc43)[C@@H](O)[C@@H]2O)cc1
active: Potency [1] 5.26 µM | Potency [3] 14.8 µM | Potency [9] 3.72 µM | Potency [4] 7.43 µM | Potency [5] 0.469 µM | Potency [7] 23.5 µM

COc1cc2ncnc(Nc3cccc(Br)c3)c2cc1OC
active: Potency [1] 14.8 µM | Potency [2] 16.6 µM | Potency [3] 2.64 µM | Potency [4] 3.32 µM | Potency [5] 20.9 µM | Potency [7] 0.526 µM | Potency [8] 23.5 µM

Nc1nc2c(c(=O)[nH]1)N(C=O)[C@H](CNc1ccc(C(=O)N[C@@H](CCC(=O)O)C(=O)O)cc1)CN2
inactive: Potency [1] | Potency [2] | Potency [9] | Potency [4] | Potency [6] | Potency [7] | Potency [8]

C=CC(=O)Nc1ccc2ncnc(Nc3ccc(OCc4cccc(F)c4)c(Cl)c3)c2c1
active: Potency [1] 0.148 µM | Potency [2] 6.62 µM | Potency [9] 0.0418 µM | Potency [4] 0.662 µM | Potency [5] 18.7 µM | Potency [6] 1.05 µM | Potency [7] 1.87 µM | viability (% of DMSO) [8] 70.4%

Cc1coc2c1C(=O)C(=O)c1c-2ccc2c(C)cccc12
active: Potency [4] 13.2 µM | Potency [7] 2.96 µM
inactive: Potency [1] | Potency [2] | Potency [9]

CCc1ccc(C(=O)Nc2cc(CN3CCN(C)CC3)cc(C(F)(F)F)c2)cc1C#Cc1cnc2ccnn2c1
active: Potency [1] 6.62 µM | Potency [2] 9.35 µM | Potency [3] 7.43 µM | Potency [4] 4.69 µM | Potency [6] 2.64 µM | Potency [7] 8.33 µM | Potency [8] 5.9 µM

O=C1NC(=O)[C@@H](c2cn3c4c(cccc24)CCC3)[C@H]1c1c[nH]c2ccccc12
active: Potency [1] 0.105 µM | Potency [3] 0.118 µM | Potency [9] 0.0469 µM | Potency [4] 0.209 µM | Potency [5] 16.6 µM | Potency [6] 1.66 µM | Potency [7] 0.833 µM | Potency [8] 0.0833 µM

CC[C@H](CC[C@@H](C)[C@H]1CC[C@H]2[C@@H]3CC=C4C[C@@H](O)CC[C@]4(C)[C@@H]3CC[C@]12C)C(C)C
inactive: Potency [1] | Potency [2] | Potency [3] | Potency [5] | Potency [6] | Potency [7]

CC1=C(C(=O)Nc2cc3cn[nH]c3cc2F)C(c2ccc(Cl)cc2F)N=C(c2ccnc(Cl)c2)N1 (stereo not given)
inactive: Potency [2]
active: Potency [1] 20.9 µM | Potency [9] 16.6 µM | Potency [4] 10.5 µM | Potency [6] 18.7 µM | Potency [7] 14.8 µM | Potency [8] 29.6 µM

C[C@H]1O[C@H](O[C@H]2[C@H](O)[C@@H](O)[C@@H](O[C@H]3[C@H](O)[C@@H](O)C(O)O[C@H]3CO)O[C@H]2CO)[C@H](O)[C@@H](O)[C@H]1N[C@H]1C=C(CO)[C@@H](O)[C@H](O)[C@@H]1O (stereo not given in full)
inactive: Potency [1] | Potency [2] | Potency [3] | Potency [4] | Potency [6]

C[C@H](NC(=O)C(C#N)=Cc1cccc(Br)n1)c1ccccc1
active: Potency [1] 10.5 µM | Potency [2] 2.09 µM | Potency [3] 2.09 µM | Potency [4] 1.87 µM | Potency [7] 2.09 µM | Potency [8] 13.2 µM

C=C1CCC2[C@](C)(CO)C(O)CC[C@]2(C)C1CC=C1C(=O)OCC1O (stereo not given in full)
inactive: Potency [1] | Potency [2] | Potency [4] | Potency [7]

N#CC(=Cc1ccc(O)c(O)c1)C(=O)NCc1ccccc1
active: Potency [2] 9.35 µM | Potency [3] 8.33 µM | Potency [4] 16.6 µM | Potency [6] 7.43 µM | Potency [8] 0.833 µM
inactive: Potency [1]

CC(C)C[C@H](NC(=O)[C@@H](NC(=O)c1cccc(-c2ccccc2)n1)[C@@H](C)O)B(O)O
active: Potency [1] 0.0074 µM | Potency [2] 0.0187 µM | Potency [9] 0.0105 µM | Potency [4] 0.001 µM | Potency [5] 0.0418 µM | Potency [6] 0.0332 µM | Potency [7] 0.0132 µM | Potency [8] 0.0235 µM

COc1cccc2c1C(=O)c1c(O)c3c(c(O)c1C2=O)C[C@@](O)(C(=O)CO)C[C@@H]3O[C@H]1C[C@H](N)[C@@H](O)[C@H](C)O1
active: Potency [1] 2.09 µM | Potency [2] 0.743 µM | Potency [3] 0.935 µM | Potency [4] 0.166 µM | Potency [5] 0.662 µM | Potency [6] 0.59 µM | Potency [7] 0.418 µM | Potency [8] 0.935 µM

O=S(=O)(O)CCSSCCS(=O)(=O)O
inactive: Potency [1] | Potency [2] | Potency [3] | Potency [4] | Potency [7] | Potency [8]

c1coc(CNc2ncnc3nc[nH]c23)c1
inactive: Potency [1] | Potency [2] | Potency [4] | Potency [6] | Potency [7]

C[C@]12C=CC(=O)N[C@@H]1CC[C@H]1[C@H]3CC[C@@H](C(=O)Nc4cc(C(F)(F)F)ccc4C(F)(F)F)[C@@]3(C)CC[C@@H]12
active: Potency [6] 13.2 µM | Potency [7] 11.8 µM
inactive: Potency [1] | Potency [2] | Potency [3] | Potency [8]

C[C@H](NC(=O)[C@@H](O)c1cc(F)cc(F)c1)C(=O)N[C@@H]1C(=O)N(C)c2ccccc2-c2ccccc21
active: Potency [6] 14.8 µM
inactive: Potency [1] | Potency [2] | Potency [4] | Potency [5] | Potency [7]

COC(=O)[C@@H]1[C@H]2C[C@@H]3c4[nH]c5ccccc5c4CCN3C[C@@H]2CC[C@@H]1O
inactive: Potency [1] | Potency [3] | Potency [4] | Potency [6] | Potency [7] | Potency [8]

Cc1cncc2cccc(S(=O)(=O)N3CCCN(C(=O)CN)C[C@@H]3C)c12
active: Potency [4] 16.6 µM | Potency [6] 20.9 µM | Potency [8] 0.418 µM
inactive: Potency [1] | Potency [3]
